# From publication PMC7862700, “An all-to-all approach to the identification of sequence-specific readers for epigenetic DNA modifications on cytosine”
# Assays:
# Assay in all cases: DAPPL (digital affinity profiling via proximity ligation, sequencing); 10 mM Tris-HCl pH 7.5, 50 mM NaCl, 1 mM DTT, 4% glycerol, room temperature, 30 min; GST-TFs on glutathione beads, 16-mer random dsDNA library, 0.1% formaldehyde crosslink after washing; high values mean tight binding
# FEV = biological target: T1, FEV (Homo sapiens, UniProt Q99581 1-238); settings: protein: recombinant; tags: N-terminal GST; dsDNA, one strand shown
# T1 sequence: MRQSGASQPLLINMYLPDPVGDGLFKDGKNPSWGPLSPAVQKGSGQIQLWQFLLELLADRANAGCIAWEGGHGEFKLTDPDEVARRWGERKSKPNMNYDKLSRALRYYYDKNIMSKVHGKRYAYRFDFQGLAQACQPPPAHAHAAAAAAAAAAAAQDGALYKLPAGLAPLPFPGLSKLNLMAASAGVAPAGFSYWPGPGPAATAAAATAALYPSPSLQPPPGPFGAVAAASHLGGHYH
# Outline: (§1)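 Binding signal is defined as a hexamer's read frequency for one factor over its frequency for the tag-only sample. To obtain reads, GST-fused human transcription factors were expressed in yeast, captured on glutathione beads, barcoded with DNA and pooled with that sample. Pools met 200 nmole of a 16-mer random double-stranded DNA library in Tris/NaCl/DTT/glycerol buffer for 30 min at room temperature before washing, 0.1% formaldehyde crosslinking, proximity ligation (BsaI/T4 ligase, 1 h, 37 °C), PCR and Illumina NextSeq500 sequencing.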
# ETV5 = ETV5 (Homo sapiens, UniProt P41161 1-510); settings: protein: recombinant; tags: N-terminal GST; dsDNA, one strand shown
# Chain of ETV5 (P41161 whole entry): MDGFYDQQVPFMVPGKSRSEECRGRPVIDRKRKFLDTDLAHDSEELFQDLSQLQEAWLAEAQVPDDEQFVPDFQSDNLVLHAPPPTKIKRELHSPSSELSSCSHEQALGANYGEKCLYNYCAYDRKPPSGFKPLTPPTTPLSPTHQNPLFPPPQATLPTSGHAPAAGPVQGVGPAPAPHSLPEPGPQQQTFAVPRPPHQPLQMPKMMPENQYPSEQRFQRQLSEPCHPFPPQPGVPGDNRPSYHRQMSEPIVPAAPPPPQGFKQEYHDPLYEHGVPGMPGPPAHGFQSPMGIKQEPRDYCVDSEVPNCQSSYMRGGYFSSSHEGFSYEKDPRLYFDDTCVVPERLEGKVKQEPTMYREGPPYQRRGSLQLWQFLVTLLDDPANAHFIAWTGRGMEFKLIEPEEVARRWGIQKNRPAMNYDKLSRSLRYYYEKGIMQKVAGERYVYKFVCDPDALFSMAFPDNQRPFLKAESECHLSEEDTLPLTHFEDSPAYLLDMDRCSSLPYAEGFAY
# Outline: as §1
# HSF1 = HSF1 (Homo sapiens, UniProt Q00613 1-529); settings: protein: recombinant; tags: N-terminal GST; chain copies: 3; dsDNA, one strand shown
# Chain of HSF1 (Q00613 whole entry): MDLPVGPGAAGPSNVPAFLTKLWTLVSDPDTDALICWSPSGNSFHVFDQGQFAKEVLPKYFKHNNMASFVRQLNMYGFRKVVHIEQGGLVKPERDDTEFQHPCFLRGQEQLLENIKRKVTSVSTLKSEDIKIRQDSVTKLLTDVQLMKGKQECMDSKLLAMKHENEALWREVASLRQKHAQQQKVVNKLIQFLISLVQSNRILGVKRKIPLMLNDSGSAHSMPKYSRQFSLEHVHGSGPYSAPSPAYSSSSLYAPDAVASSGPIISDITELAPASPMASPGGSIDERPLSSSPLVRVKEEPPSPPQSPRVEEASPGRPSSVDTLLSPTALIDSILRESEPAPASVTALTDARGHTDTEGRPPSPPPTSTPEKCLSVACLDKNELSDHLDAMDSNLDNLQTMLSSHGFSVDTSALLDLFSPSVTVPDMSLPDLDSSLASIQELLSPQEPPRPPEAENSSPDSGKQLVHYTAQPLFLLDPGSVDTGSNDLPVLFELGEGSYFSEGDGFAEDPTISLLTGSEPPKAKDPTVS
# Outline: as §1
# SPIC = biological target: T2, SPIC (Homo sapiens, UniProt Q8N5J4 1-248); settings: protein: recombinant; tags: N-terminal GST; dsDNA, one strand shown
# T2 sequence: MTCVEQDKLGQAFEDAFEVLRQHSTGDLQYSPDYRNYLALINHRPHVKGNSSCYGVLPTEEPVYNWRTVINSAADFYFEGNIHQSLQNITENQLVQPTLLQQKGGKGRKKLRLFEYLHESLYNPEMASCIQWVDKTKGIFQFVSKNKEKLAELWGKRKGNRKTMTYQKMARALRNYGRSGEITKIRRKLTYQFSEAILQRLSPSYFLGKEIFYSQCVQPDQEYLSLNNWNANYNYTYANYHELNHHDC
# Outline: as §1
# ELF4 = ELF4 (Homo sapiens, UniProt Q99607 1-663); settings: protein: recombinant; tags: N-terminal GST; dsDNA, one strand shown
# Chain of ELF4 (Q99607 whole entry): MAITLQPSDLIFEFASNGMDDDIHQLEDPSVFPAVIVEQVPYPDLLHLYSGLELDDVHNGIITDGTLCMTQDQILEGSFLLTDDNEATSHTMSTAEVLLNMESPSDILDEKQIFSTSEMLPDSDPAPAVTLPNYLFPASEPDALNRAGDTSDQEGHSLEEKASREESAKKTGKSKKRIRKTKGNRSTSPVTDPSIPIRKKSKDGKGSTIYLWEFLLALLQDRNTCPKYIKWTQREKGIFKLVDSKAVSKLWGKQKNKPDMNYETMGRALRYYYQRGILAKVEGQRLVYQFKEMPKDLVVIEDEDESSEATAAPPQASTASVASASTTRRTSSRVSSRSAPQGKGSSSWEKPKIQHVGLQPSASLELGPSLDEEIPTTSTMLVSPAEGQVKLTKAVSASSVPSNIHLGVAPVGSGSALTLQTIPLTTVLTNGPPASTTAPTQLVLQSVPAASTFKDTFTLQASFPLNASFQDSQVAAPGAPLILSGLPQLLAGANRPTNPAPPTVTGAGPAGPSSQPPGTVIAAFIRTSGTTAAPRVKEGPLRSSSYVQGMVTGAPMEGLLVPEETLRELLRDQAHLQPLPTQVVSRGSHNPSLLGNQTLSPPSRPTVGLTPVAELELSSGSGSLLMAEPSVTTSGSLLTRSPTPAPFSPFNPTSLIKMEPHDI
# Outline: as §1
# ELK4 = biological target: T3, ELK4 (Homo sapiens, UniProt P28324-2 1-405); settings: protein: recombinant; tags: N-terminal GST; dsDNA, one strand shown
# T3 sequence: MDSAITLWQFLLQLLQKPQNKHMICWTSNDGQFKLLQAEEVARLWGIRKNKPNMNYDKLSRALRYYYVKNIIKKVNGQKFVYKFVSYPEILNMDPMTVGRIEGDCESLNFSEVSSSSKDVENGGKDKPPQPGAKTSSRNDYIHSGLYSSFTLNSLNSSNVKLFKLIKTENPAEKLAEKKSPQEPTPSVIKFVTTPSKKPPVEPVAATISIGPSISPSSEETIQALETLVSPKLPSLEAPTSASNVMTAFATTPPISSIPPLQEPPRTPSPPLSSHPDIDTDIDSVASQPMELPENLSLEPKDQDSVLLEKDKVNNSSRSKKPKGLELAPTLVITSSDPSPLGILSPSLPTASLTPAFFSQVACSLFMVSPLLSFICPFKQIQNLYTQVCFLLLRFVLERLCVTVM
# Outline: as §1
# ETV2 = biological target: T4, ETV2 (Homo sapiens, UniProt O00321 1-342); settings: protein: recombinant; tags: N-terminal GST; dsDNA, one strand shown
# T4 sequence: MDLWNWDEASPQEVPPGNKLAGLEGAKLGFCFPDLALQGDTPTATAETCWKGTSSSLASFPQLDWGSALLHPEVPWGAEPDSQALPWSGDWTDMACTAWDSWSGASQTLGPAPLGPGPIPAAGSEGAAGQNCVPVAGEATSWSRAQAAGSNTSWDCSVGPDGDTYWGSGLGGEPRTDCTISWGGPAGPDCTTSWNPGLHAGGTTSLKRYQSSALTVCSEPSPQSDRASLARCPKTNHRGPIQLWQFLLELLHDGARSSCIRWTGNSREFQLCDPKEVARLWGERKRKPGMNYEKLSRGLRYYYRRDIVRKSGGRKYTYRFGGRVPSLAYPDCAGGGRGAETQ
# Outline: as §1
# ELF3 = biological target: T5, ELF3 (Homo sapiens, UniProt P78545 1-371); settings: protein: recombinant; tags: N-terminal GST; dsDNA, one strand shown
# T5 sequence: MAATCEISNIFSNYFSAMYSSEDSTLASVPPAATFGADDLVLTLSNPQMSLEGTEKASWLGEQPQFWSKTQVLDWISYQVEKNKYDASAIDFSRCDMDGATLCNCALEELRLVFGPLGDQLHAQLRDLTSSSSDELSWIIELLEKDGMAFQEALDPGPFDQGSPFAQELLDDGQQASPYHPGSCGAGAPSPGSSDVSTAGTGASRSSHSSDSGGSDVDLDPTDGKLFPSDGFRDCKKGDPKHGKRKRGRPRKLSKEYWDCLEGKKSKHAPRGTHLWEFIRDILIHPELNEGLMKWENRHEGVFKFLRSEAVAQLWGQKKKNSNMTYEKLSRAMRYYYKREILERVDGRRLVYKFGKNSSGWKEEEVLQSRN
# Outline: as §1
# CRX = CRX (Homo sapiens, UniProt O43186 1-299); settings: protein: recombinant; tags: N-terminal GST; dsDNA, one strand shown
# Chain of CRX (O43186 whole entry): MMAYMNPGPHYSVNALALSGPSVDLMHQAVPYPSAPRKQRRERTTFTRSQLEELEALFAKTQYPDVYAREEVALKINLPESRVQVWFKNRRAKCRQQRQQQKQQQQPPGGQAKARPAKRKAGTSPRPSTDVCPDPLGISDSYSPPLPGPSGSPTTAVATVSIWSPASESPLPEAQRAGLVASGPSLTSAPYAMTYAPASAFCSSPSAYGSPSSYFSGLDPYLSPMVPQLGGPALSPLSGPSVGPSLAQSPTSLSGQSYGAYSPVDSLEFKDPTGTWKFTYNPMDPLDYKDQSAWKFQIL
# Outline: as §1
# ETV1 = ETV1 (Homo sapiens, UniProt P50549 1-477); settings: protein: recombinant; tags: N-terminal GST; dsDNA, one strand shown
# Chain of ETV1 (P50549 whole entry): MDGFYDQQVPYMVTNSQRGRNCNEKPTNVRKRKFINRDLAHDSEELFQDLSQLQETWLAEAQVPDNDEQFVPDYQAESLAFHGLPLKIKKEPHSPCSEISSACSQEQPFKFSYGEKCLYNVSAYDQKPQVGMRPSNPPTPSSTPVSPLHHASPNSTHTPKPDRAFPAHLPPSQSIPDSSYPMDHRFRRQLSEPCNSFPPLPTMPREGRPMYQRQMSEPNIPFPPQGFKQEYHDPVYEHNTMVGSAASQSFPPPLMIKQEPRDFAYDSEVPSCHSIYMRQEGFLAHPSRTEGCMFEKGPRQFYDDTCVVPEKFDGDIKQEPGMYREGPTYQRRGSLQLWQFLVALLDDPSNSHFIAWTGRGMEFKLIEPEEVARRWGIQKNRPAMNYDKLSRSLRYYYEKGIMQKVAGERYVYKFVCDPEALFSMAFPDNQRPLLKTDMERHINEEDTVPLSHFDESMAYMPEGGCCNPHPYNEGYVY
# Outline: as §1
# ERF = biological target: T6, ERF (Homo sapiens, UniProt P50548 1-548); settings: protein: recombinant; tags: N-terminal GST; dsDNA, one strand shown
# T6 sequence: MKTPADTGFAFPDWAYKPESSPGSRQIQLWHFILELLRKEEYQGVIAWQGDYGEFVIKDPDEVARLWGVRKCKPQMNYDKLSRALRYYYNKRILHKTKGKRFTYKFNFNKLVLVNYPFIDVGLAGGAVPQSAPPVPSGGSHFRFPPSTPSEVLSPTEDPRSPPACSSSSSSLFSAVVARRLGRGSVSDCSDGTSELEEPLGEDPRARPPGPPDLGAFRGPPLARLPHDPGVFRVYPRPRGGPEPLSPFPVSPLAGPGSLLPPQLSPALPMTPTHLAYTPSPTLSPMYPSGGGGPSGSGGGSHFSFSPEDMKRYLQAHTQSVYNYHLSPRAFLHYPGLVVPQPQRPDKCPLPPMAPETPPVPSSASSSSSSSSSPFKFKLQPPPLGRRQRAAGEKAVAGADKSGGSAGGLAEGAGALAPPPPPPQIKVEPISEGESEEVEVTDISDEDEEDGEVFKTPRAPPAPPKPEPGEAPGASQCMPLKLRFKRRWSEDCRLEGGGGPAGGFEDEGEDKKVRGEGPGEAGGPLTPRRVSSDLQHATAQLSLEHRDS
# Outline: as §1
# ETV3L = biological target: T7, ETV3L (Homo sapiens, UniProt Q6ZN32 1-361); settings: protein: recombinant; tags: N-terminal GST; dsDNA, one strand shown
# T7 sequence: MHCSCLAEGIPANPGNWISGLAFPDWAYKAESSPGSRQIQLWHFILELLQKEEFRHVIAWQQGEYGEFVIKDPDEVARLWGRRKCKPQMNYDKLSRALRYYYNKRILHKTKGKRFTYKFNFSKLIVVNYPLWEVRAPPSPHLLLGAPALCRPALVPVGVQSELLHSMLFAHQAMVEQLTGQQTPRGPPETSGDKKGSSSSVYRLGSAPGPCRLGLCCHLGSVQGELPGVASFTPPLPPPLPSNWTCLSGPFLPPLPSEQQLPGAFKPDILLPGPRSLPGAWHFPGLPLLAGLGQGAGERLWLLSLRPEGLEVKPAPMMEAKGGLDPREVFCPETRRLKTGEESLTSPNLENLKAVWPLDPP
# Outline: as §1
# ETS2 = biological target: T8, ETS2 (Homo sapiens, UniProt P15036 1-469); settings: protein: recombinant; tags: N-terminal GST; dsDNA, one strand shown
# T8 sequence: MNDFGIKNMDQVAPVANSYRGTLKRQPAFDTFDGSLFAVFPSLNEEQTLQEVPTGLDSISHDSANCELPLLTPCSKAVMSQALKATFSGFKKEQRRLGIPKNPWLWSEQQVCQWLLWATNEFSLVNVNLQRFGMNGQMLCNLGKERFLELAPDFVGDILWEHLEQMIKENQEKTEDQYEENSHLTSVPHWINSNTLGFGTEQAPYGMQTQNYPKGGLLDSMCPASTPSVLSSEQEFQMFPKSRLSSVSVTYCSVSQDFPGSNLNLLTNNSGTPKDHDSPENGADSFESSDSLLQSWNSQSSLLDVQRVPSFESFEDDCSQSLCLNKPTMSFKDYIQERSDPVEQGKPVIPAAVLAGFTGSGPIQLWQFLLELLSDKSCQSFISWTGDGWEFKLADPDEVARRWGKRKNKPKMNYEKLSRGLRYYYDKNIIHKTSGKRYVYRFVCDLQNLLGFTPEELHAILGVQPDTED
# Outline: as §1
# SPDEF = biological target: T9, SPDEF (Homo sapiens, UniProt O95238 1-335); settings: protein: recombinant; tags: N-terminal GST; dsDNA, one strand shown
# T9 sequence: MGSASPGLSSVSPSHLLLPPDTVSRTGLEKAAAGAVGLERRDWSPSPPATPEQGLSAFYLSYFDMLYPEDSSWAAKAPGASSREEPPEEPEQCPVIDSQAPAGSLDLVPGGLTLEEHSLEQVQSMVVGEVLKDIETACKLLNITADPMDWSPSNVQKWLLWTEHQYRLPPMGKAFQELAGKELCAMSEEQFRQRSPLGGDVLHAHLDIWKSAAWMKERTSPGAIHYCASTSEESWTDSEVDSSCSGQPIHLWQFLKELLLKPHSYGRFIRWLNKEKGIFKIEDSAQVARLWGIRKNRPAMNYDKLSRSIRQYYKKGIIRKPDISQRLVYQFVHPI
# Outline: as §1
# ETV7 = biological target: T10, ETV7 (Homo sapiens, UniProt Q9Y603 1-341); settings: protein: recombinant; tags: N-terminal GST; dsDNA, one strand shown
# T10 sequence: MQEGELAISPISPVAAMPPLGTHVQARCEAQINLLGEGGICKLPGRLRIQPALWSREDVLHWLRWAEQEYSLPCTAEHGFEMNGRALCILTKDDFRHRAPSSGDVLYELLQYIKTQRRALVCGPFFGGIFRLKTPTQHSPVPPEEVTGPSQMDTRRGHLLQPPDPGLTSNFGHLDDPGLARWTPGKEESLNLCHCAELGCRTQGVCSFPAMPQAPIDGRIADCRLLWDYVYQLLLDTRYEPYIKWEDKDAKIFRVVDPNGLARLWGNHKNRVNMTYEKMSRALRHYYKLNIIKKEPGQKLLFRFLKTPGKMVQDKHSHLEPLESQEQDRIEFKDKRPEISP
# Outline: as §1
# ELF5 = biological target: T11, ELF5 (Homo sapiens, UniProt Q9UKW6-2 1-255); settings: protein: recombinant; tags: N-terminal GST; dsDNA, one strand shown
# T11 sequence: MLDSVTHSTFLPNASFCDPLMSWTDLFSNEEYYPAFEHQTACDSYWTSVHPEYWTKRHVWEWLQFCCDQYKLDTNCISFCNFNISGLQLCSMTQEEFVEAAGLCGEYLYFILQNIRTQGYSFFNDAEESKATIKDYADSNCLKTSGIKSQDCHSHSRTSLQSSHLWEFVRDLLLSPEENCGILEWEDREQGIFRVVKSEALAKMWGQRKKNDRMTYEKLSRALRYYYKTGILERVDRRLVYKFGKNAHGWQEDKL
# Outline: as §1
# ETV3 = biological target: T12, ETV3 (Homo sapiens, UniProt P41162-2 1-143); settings: protein: recombinant; tags: N-terminal GST; dsDNA, one strand shown
# T12 sequence: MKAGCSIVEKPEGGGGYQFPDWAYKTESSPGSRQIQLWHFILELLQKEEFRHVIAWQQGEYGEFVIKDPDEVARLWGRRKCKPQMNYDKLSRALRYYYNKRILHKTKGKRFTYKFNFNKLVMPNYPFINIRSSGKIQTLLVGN
# Outline: as §1
# ETV6 = ETV6 (Homo sapiens, UniProt P41212 1-452); settings: protein: recombinant; tags: N-terminal GST; dsDNA, one strand shown
# Chain of ETV6 (P41212 whole entry): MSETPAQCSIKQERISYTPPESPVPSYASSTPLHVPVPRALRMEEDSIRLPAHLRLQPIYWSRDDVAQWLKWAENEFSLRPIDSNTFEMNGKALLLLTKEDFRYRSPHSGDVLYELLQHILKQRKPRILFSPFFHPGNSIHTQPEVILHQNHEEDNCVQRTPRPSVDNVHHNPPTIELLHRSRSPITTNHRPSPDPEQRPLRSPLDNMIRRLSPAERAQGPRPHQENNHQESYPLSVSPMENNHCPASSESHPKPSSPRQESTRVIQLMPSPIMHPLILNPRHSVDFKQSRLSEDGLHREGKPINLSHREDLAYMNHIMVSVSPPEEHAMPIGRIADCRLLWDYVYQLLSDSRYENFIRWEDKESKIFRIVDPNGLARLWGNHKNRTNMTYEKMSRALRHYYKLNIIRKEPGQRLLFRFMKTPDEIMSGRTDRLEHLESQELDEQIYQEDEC
# Outline: as §1
sequence,measurement,setting,value
TCCGGT,binding signal,FEV,"6.6 fold enrichment (6-mer frequency, TF over GST control)"
same,binding signal,ETV5,"3.98 fold enrichment (6-mer frequency, TF over GST control)"
same,binding signal,HSF1,"1.09 fold enrichment (6-mer frequency, TF over GST control)"
same,binding signal,SPIC,"3.59 fold enrichment (6-mer frequency, TF over GST control)"
same,binding signal,ELF4,"3.32 fold enrichment (6-mer frequency, TF over GST control)"
same,binding signal,ELK4,"3.14 fold enrichment (6-mer frequency, TF over GST control)"
same,binding signal,ETV2,"3.65 fold enrichment (6-mer frequency, TF over GST control)"
same,binding signal,ELF3,"3.41 fold enrichment (6-mer frequency, TF over GST control)"
same,binding signal,CRX,"1.04 fold enrichment (6-mer frequency, TF over GST control)"
same,binding signal,ETV1,"3.87 fold enrichment (6-mer frequency, TF over GST control)"
same,binding signal,ERF,"3.43 fold enrichment (6-mer frequency, TF over GST control)"
same,binding signal,ETV3L,"3.57 fold enrichment (6-mer frequency, TF over GST control)"
same,binding signal,ETS2,"3.76 fold enrichment (6-mer frequency, TF over GST control)"
same,binding signal,SPDEF,"5.35 fold enrichment (6-mer frequency, TF over GST control)"
same,binding signal,ETV7,"3.35 fold enrichment (6-mer frequency, TF over GST control)"
same,binding signal,ELF5,"4.56 fold enrichment (6-mer frequency, TF over GST control)"
same,binding signal,ETV3,"4.02 fold enrichment (6-mer frequency, TF over GST control)"
same,binding signal,ETV6,"4.04 fold enrichment (6-mer frequency, TF over GST control)"
